Consider 40 compounds from PubChem BioAssay (EPA / NIEHS).

Records with an inconclusive call do not appear. Calls of active or inactive are those of the source. Rule for the calls: active = hit-call score of the fitted dose curve at least 0.9, where 1 is the maximum; inconclusive = response in the unintended direction; inactive = score below 0.9.

The nature of the assay: ATG_M_06_TRANS: Attagene TRANS-FACTORIAL HepG2 Assay for M06 Transcription Factor (Internal Marker) (AID 2282983). The note with it: HepG2 Attagene TRANS M06 internal marker reporter. As to the method: ATG_TRANS is a cell-based, multiplexed-readout assay that uses HepG2, a human liver cell line, with measurements taken at 24 hours after chemical dosing in a 24-well plate.ATG_M_06_TRANS is one of 30 assay component(s) measured or calculated from the ATG_TRANS assay. It is designed to make measurements of mRNA induction, a form of inducible reporter, as detected with fluorescence intensity signals by Reverse transcription polymerase chain reaction (RT-PCR) and Capillary electrophoresis technology.Data from the assay component ATG_M_06_TRANS was analyzed into 1 assay endpoint. This assay endpoint, ATG_M_06_TRANS, was analyzed in the positive analysis fitting direction relative to DMSO as the negative control and baseline of activity. Using a type of inducible reporter, measures of mRNA for gain-of-signal activity can be used to understand the background control at the transcription factor-level as they relate to the gene . Furthermore, this assay endpoint can be referred to as a secondary readout, because this assay has produced multiple assay endpoints where this one serves a background control function. To generalize the intended target to other relatable targets, this assay endpoint is annotated to the background measurement intended target family, where the subfamily is internal marker.
Human liver HepG2 cells are transiently transfected with multiple reporter transcription units (MRTUs) in 6-well plates using FuGene 6 reagent (Roche; 3 ml FuGene/1 mg DNA). The MRTU constructs are regulated by a cis-regulating element (promoter). […] A major difference between the CIS and TRANS system is that in CIS activities of endogenous TFs are measured, whereas the TRANS assay evaluates changes in activities of exogenous, chimeric NR-Gal4 proteins. […] At the end of 24 hour incubation, total RNA was isolated using TriZol reagent (Invitrogen). The isolated RNA is then reverse-transcribed using oligo(dT) primer and Mo-MLV reverse transcriptase (Invitrogen) with DNAse I (Ambion) treatment for 30 min. The one-tenth of the produced cDNA was amplified by PCR using Taq DNA polymerase (Invitrogen) and two reporter sequence-specific primers. The PCR products were fluorescently labeled by primer extension with 6-arboxyfluorescein (6-FAM) 5'-labeled reporter sequence-specific primer (2 min at 95 C, 20 s at 68 C and 10 min at 72 C) and these products were digested with 5U of HpaI (New England Biolabs) for 2h at 37 C. The fragments were purified using Qiaquick PCR columns (Qiagen), analyzed on an ABI 3130xL genetic analyzer (Applied Biosystems) with peak positions identified by using a set of X-rhodamine (ROX)-labeled MapMarker1000 molecular weight standards (BioVentures). The raw capillary electrophoresis data was processed using Attagraph software (Attagene).
`C=CC(=O)NC(C)(C)C`: the outcome was inactive. As for `O=C(O)c1ccc2c(c1)C(=O)OC2=O`, the entry is “inactive”; as for `CCCCc1ccc(Cl)cc1`, “inactive”. Under `CCC(=O)C1CC(C(C)C)CC=C1C` (stereo not given) stands “inactive”. As for `C=Cc1ccc(OC(C)=O)cc1`, the entry is “inactive”; as for `CC(=O)OCC=C(C)C`, “inactive”. Regarding `CC(C)(C)N`, the result was inactive. Regarding `CCCCCCCCCCCC(=O)N(C)CC(=O)O`, the result was inactive. Consider `O=C(OCc1ccccc1)c1ccc(O)cc1`, for which the compound was called inactive. As for `CCCCOCC(C)O` (stereo not given), the entry is “inactive”; as for `c1ccc2cnccc2c1`, “inactive”; as for `CC=C(C)C=CC=C(C)C`, “inactive”. With `CC(C)(C)NC(=O)[C@H]1CC[C@H]2[C@@H]3CC[C@H]4NC(=O)C=C[C@]4(C)[C@H]3CC[C@]12C`, the compound was called inactive. `CC(C)=CCl`: the compound was called inactive. As for `CCC(C)C(=O)OC` (stereo not given), the entry is “inactive”; as for `CCCCCCCCCCCCCc1ccccc1`, “inactive”; as for `COc1nccnc1CC(C)C`, “inactive”. `CC(CC(C)C)=NO`: the compound was called inactive. Under `CC(=O)OCCc1ccccc1` stands “inactive”. As for `CCCCCCO`, the entry is “inactive”; as for `C=C[C@@]1(C)CC(=O)[C@]2(O)[C@@]3(C)[C@@H](O)CCC(C)(C)[C@@H]3[C@H](O)[C@H](OC(C)=O)[C@@]2(C)O1`, “inactive”. Regarding `Cc1ccc(C)c(OCCCC(C)(C)C(=O)O)c1`, the call was inactive.

For `O=C(O)/C=C/c1ccccc1`, the compound was classed as inactive. Under `c1ccc(-c2nc3ccccc3[nH]2)cc1` stands “inactive”; under `C=Cc1cccc(C)c1`, “inactive”. As for `CC(=O)OC1CCCCC1`, the entry is “inactive”; as for `CC(C)OC(=O)c1ccccc1`, “inactive”.

In the case of `CC1(C)CC(O)CC(C)(C)N1[O]`, the compound was classed as inactive.

Regarding `C=CCOC(=O)c1ccc(C(=O)OCC=C)c(C(=O)OCC=C)c1`, the compound was classed as inactive. As for `COC(=O)C=Cc1ccccc1`, the entry is “inactive”; as for `CCN1CCCC1=O`, “inactive”; as for `O=C(O)C1CCC(C(=O)O)CC1` (stereo not given), “inactive”. In the case of `Clc1cc(Cl)c(Cl)c(Cl)c1Cl`, the result was inactive.

On to `Cc1cccc(C(C)(C)C)c1O`, for which the call was inactive.

Consider `CCCC=C(C=O)CC`, for which the result was inactive. As for `CC(C)CCOCc1ccccc1`, the entry is “inactive”; as for `CN(C)c1ccc2nc3ccc(=[N+](C)C)cc-3sc2c1`, “inactive”. Take `CC1=CC(C)C(C=O)CC1` (stereo not given): the compound was classed as inactive. With `CCCCCCCCCCCCC`, the compound was called inactive. Regarding `O=C(Oc1ccccc1)c1ccccc1O`, the result was inactive.
